Assay results reported in PubChem BioAssay AID1159580 (chemical genetic matrix, 2015).
Out of some 5,500 compounds screened, about 2,000 (36%) were called active. Another 18% or so got no clear call; they are omitted. Rule as the data show it: active = normalized growth mostly below about 0.91 (no sharp cut-off); inconclusive = no clear call, values can overlap the other calls; inactive = mostly above about 0.92. The list shows a part of the results.

Assay: chemical genetic growth profiling, strain panel (AID 1159580);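 also: tested at 20 µM; growth read once vehicle control cultures reached saturation at 30 °C; 1 = growth at the plate median or of vehicle wells; lower values mean less growth of the strain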
Details: growth OD

Measured: normalized growth

S=c1nc[nH]c2nc[nH]c12
inactive: S. cerevisiae deletion strains, locus YJR075W, strain HOC1, stronger effect = lower value 0.996 | S. cerevisiae deletion strains, locus YKL009W, strain mrt4, stronger effect = lower value 0.987 | S. cerevisiae deletion strains, locus YKL068W, stronger effect = lower value 0.983 | S. cerevisiae deletion strains, locus YKL085W, strain MDH1 (second series), stronger effect = lower value 0.966 | S. cerevisiae deletion strains, locus YKL085W, strain MDH1, stronger effect = lower value 0.966 | S. cerevisiae deletion strains, locus YKL160W, strain elf1, stronger effect = lower value 1.04 | S. cerevisiae deletion strains, locus YKR001C, strain vps1, stronger effect = lower value 0.99 | S. cerevisiae deletion strains, locus YKR026C, strain gcn3, stronger effect = lower value 1.01 | S. cerevisiae deletion strains, locus YKR091W, strain srl3, stronger effect = lower value 0.996 | S. cerevisiae deletion strains, locus YLL001W, strain dnm1, stronger effect = lower value 1.01 | S. cerevisiae deletion strains, locus YLL026W, stronger effect = lower value 1.01 | S. cerevisiae deletion strains, locus YLL041C, strain sdh2, stronger effect = lower value 0.989 | S. cerevisiae deletion strains, locus YLR027C, strain aat2, stronger effect = lower value 1.02 | S. cerevisiae deletion strains, locus YLR039C, strain RIC1, stronger effect = lower value 1 | S. cerevisiae deletion strains, locus YLR058C, strain SHM2, stronger effect = lower value 0.982 | S. cerevisiae deletion strains, locus YLR102C, strain apc9, stronger effect = lower value 0.978 | S. cerevisiae deletion strains, locus YLR113W, strain HOG1, stronger effect = lower value 1 | S. cerevisiae deletion strains, locus YLR221C, strain rsa3, stronger effect = lower value 1.01 | S. cerevisiae deletion strains, locus YLR258W, strain gsy2, stronger effect = lower value 1.01 | S. cerevisiae deletion strains, locus YLR262C, strain YPT6 (second series), stronger effect = lower value 1.03 | S. cerevisiae deletion strains, locus YLR262C, strain YPT6, stronger effect = lower value 0.959 | S. cerevisiae deletion strains, locus YLR268W, strain sec22, stronger effect = lower value 1 | S. cerevisiae deletion strains, locus YLR320W, strain mms22, stronger effect = lower value 1.02 | S. cerevisiae deletion strains, locus YLR330W, strain CHS5, stronger effect = lower value 0.992 | S. cerevisiae deletion strains, locus YLR342W, strain FKS1 (second series), stronger effect = lower value 1 | S. cerevisiae deletion strains, locus YLR342W, strain FKS1, stronger effect = lower value 1.02 | S. cerevisiae deletion strains, locus YLR357W, strain rsc2, stronger effect = lower value 1.08 | S. cerevisiae deletion strains, locus YLR370C, strain arc18, stronger effect = lower value 1.01 | S. cerevisiae deletion strains, locus YLR371W, strain rom2, stronger effect = lower value 0.988 | S. cerevisiae deletion strains, locus YLR384C, strain iki3, stronger effect = lower value 1 | S. cerevisiae deletion strains, locus YLR418C, strain cdc73, stronger effect = lower value 1.01 | S. cerevisiae deletion strains, locus YML016C, strain PPZ1, stronger effect = lower value 1 | S. cerevisiae deletion strains, locus YML032C, strain rad52, stronger effect = lower value 1 | S. cerevisiae deletion strains, locus YML120C, strain ndi1, stronger effect = lower value 0.986 | S. cerevisiae deletion strains, locus YML124C, strain tub3, stronger effect = lower value 0.989 | S. cerevisiae deletion strains, locus YMR058W, strain fet3, stronger effect = lower value 0.988 | S. cerevisiae deletion strains, locus YMR078C, strain ctf18, stronger effect = lower value 0.973 | S. cerevisiae deletion strains, locus YMR125W, strain sto1, stronger effect = lower value 1.07 | S. cerevisiae deletion strains, locus YMR129W, stronger effect = lower value 1.01 | S. cerevisiae deletion strains, locus YMR205C, strain PFK2, stronger effect = lower value 1.01 | S. cerevisiae deletion strains, locus YMR223W, strain ubp8, stronger effect = lower value 0.949 | S. cerevisiae deletion strains, locus YMR231W, strain pep5, stronger effect = lower value 1.02 | S. cerevisiae deletion strains, locus YMR263W, strain SAP30, stronger effect = lower value 0.999 | S. cerevisiae deletion strains, locus YMR307W, strain GAS1, stronger effect = lower value 1.08 | S. cerevisiae deletion strains, locus YNL067W, strain RPL9B, stronger effect = lower value 0.996 | S. cerevisiae deletion strains, locus YNL071W, strain lat1, stronger effect = lower value 1 | S. cerevisiae deletion strains, locus YNL183C, strain NPR1, stronger effect = lower value 0.966 | S. cerevisiae deletion strains, locus YNL209W, strain ssb2, stronger effect = lower value 1.03 | S. cerevisiae deletion strains, locus YNL233W, strain BNI4, stronger effect = lower value 1 | S. cerevisiae deletion strains, locus YNL248C, strain rpa49, stronger effect = lower value 1.05 | S. cerevisiae deletion strains, locus YNL250W, strain rad50, stronger effect = lower value 0.974 | S. cerevisiae deletion strains, locus YNL271C, strain bni1, stronger effect = lower value 0.979 | S. cerevisiae deletion strains, locus YNL298W, strain CLA4, stronger effect = lower value 0.989 | S. cerevisiae deletion strains, locus YNL307C, strain MCK1, stronger effect = lower value 0.988 | S. cerevisiae deletion strains, locus YNL322C, strain KRE1 (second series), stronger effect = lower value 1.02 | S. cerevisiae deletion strains, locus YNL322C, strain KRE1, stronger effect = lower value 0.994 | S. cerevisiae deletion strains, locus YNR049C, strain mso1, stronger effect = lower value 1 | S. cerevisiae deletion strains, locus YNR052C, strain pop2, stronger effect = lower value 0.979 | S. cerevisiae deletion strains, locus YOL006C, strain TOP1, stronger effect = lower value 1.01 | S. cerevisiae deletion strains, locus YOL012C, strain htz1 0.693 | S. cerevisiae deletion strains, locus YOL147C, strain pex11, stronger effect = lower value 0.982 | S. cerevisiae deletion strains, locus YOR001W, strain rrp6, stronger effect = lower value 1 | S. cerevisiae deletion strains, locus YOR061W, strain CKA2, stronger effect = lower value 0.993 | S. cerevisiae deletion strains, locus YOR069W, strain VPS5, stronger effect = lower value 0.998 | S. cerevisiae deletion strains, locus YOR070C, strain gyp1, stronger effect = lower value 1.01 | S. cerevisiae deletion strains, locus YOR080W, strain dia2, stronger effect = lower value 1 | S. cerevisiae deletion strains, locus YOR083W, strain WHI5, stronger effect = lower value 0.983 | S. cerevisiae deletion strains, locus YOR106W, strain vam3, stronger effect = lower value 1.03 | S. cerevisiae deletion strains, locus YOR136W, strain idh2, stronger effect = lower value 0.99 | S. cerevisiae deletion strains, locus YOR144C, strain elg1, stronger effect = lower value 1 | S. cerevisiae deletion strains, locus YOR184W, strain ser1, stronger effect = lower value 0.996 | S. cerevisiae deletion strains, locus YOR231W, strain MKK1, stronger effect = lower value 1 | S. cerevisiae deletion strains, locus YOR265W, strain rbl2, stronger effect = lower value 1.01 | S. cerevisiae deletion strains, locus YOR270C, strain vph1, stronger effect = lower value 1.09 | S. cerevisiae deletion strains, locus YOR290C, strain snf2, stronger effect = lower value 1.04 | S. cerevisiae deletion strains, locus YOR316C, strain cot1, stronger effect = lower value 0.982 | S. cerevisiae deletion strains, locus YPL051W, strain arl3, stronger effect = lower value 1.01 | S. cerevisiae deletion strains, locus YPL055C, strain LGE1, stronger effect = lower value 0.992 | S. cerevisiae deletion strains, locus YPL078C, strain atp4, stronger effect = lower value 0.997 | S. cerevisiae deletion strains, locus YPL106C, strain sse1, stronger effect = lower value 1.01 | S. cerevisiae deletion strains, locus YPL240C, strain hsp82, stronger effect = lower value 1.01 | S. cerevisiae deletion strains, locus YPL241C, strain CIN2, stronger effect = lower value 0.994 | S. cerevisiae deletion strains, locus YPL256C, strain CLN2, stronger effect = lower value 1.04 | S. cerevisiae deletion strains, locus YPR119W, strain clb2, stronger effect = lower value 0.977 | S. cerevisiae deletion strains, locus YPR141C, strain kar3, stronger effect = lower value 0.98 | S. cerevisiae deletion strains, locus YPR163C, strain tif3, stronger effect = lower value 0.974 | S. cerevisiae deletion strains, locus YPR167C, strain met16, stronger effect = lower value 0.988 | S. cerevisiae deletion strains, strain wtn01, stronger effect = lower value 0.978 | S. cerevisiae strains, strain wild type, stronger effect = lower value 1
